Several values for one entry are separate records, joined by “and”; a condition that tells them apart may be missing. Equal entries are not always repeated. Among all 5,500 compounds or so, about 2,000 (36%) were called active. Inconclusive results (about 18%) are left out. Cut-off read from the data, not from the text of the source: active = normalized growth mostly below about 0.91 (no sharp cut-off); inconclusive = no clear call, values can overlap the other calls; inactive = mostly above about 0.92. The list shows a part of the results.
Experiment: chemical genetic growth profiling, strain panel (AID 1159580);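 note: tested at 20 µM; growth read once vehicle control cultures reached saturation at 30 °C; 1 = growth at the plate median or of vehicle wells; lower values mean less growth of the strain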
Conditions: S. cerevisiae deletion strains, growth OD

Measured: normalized growth

CCCCC1=NC2(CCCC2)C(=O)N1Cc1ccc(-c2ccccc2-c2nn[nH]n2)cc1
inactive: locus YAL013W, strain DEP1, hits give low values 0.984 | locus YAL021C, strain ccr4, hits give low values 1.01 | locus YAL026C, strain drs2, hits give low values 1.01 | locus YAL030W, strain snc1, hits give low values 1.02 | locus YBL061C, strain skt5, hits give low values 1.02 | locus YBR009C, strain hhf1, hits give low values 1.01 | locus YBR021W, strain FUR4, hits give low values 0.985 | locus YBR023C, strain chs3, hits give low values 1.01 | locus YBR171W, strain sec66, hits give low values 1.02 | locus YBR229C, strain ROT2, hits give low values 0.938 | locus YBR231C, strain swc5, hits give low values 1.03 | locus YBR279W, strain paf1, hits give low values 1.01 | locus YCL011C, strain gbp2, hits give low values 1.03 | locus YCL016C, strain dcc1, hits give low values 1.01 | locus YCL029C, strain bik1, hits give low values 0.993 | locus YCL069W, strain vba3, hits give low values 1.02 | locus YCR088W, strain abp1, hits give low values 1.02 | locus YDL005C, strain med2, hits give low values 1.03 | locus YDL035C, strain GPR1, hits give low values 0.974 | locus YDL040C, strain nat1, hits give low values 1.02 | locus YDL074C, strain BRE1, hits give low values 1 | locus YDL101C, strain DUN1, hits give low values 0.99 | locus YDL134C, strain PPH21, hits give low values 0.988 | locus YDL185W, strain tfp1, hits give low values 0.987 | locus YDL192W, strain arf1, hits give low values 0.985 | locus YDR001C, strain nth1, hits give low values 1 | locus YDR069C, strain doa4, hits give low values 1.02 | locus YDR101C, strain arx1, hits give low values 0.998 | locus YDR137W, strain rgp1, hits give low values 1.01 | locus YDR150W, strain NUM1, hits give low values 0.97 | locus YDR159W, strain sac3, hits give low values 1.02 | locus YDR162C, strain NBP2, hits give low values 0.982 | locus YDR195W, strain ref2 1.02 | locus YDR297W, strain sur2, hits give low values 1.02 | locus YDR318W, strain mcm21, hits give low values 1 | locus YDR334W, strain swr1, hits give low values 1.02 | locus YDR335W, strain msn5, hits give low values 1 | locus YDR388W, hits give low values 0.999 | locus YDR392W, strain spt3, hits give low values 1.01 | locus YDR502C, strain sam2, hits give low values 0.982 | locus YEL003W, strain gim4, hits give low values 1.01 | locus YEL037C, strain rad23, hits give low values 1.02 | locus YEL061C, strain CIN8 (second series), hits give low values 1.03 | locus YEL061C, strain CIN8, hits give low values 0.979 | locus YER015W, strain faa2, hits give low values 1.02 | locus YER016W, strain bim1, hits give low values 1.01 | locus YER110C, hits give low values 0.977 | locus YER111C, strain swi4, hits give low values 1 | locus YER155C, strain BEM2 (second series), hits give low values 1.05 | locus YER155C, strain BEM2, hits give low values 1.01 | locus YER167W, strain BCK2, hits give low values 0.976 | locus YFR010W, strain ubp6, hits give low values 1.02 | locus YGL078C, strain dbp3, hits give low values 0.969 | locus YGL086W, strain mad1, hits give low values 0.988 | locus YGL167C, strain pmr1, hits give low values 1.02 | locus YGL173C, strain kem1, hits give low values 1.02 | locus YGL227W, strain vid30, hits give low values 1.01 | locus YGL240W, strain doc1, hits give low values 0.993 | locus YGL248W, strain PDE1, hits give low values 0.979 | locus YGL253W, strain hxk2, hits give low values 1.01 | locus YGR078C, strain PAC10, hits give low values 1.02 | locus YGR135W, strain pre9, hits give low values 1.02 | locus YGR229C, strain SMI1, hits give low values 1.01 | locus YGR252W, strain gcn5, hits give low values 0.931 | locus YHR013C, strain ard1, hits give low values 1.01 | locus YHR027C, strain rpn1, hits give low values 1.01 | locus YHR030C, strain SLT2, hits give low values 0.994 and 0.967 | locus YHR079C, strain IRE1 (second series), hits give low values 0.989 | locus YHR079C, strain IRE1, hits give low values 0.973 | locus YHR094C, strain hxt1, hits give low values 0.992 | locus YHR129C, strain ARP1, hits give low values 1 | locus YHR142W, strain chs7, hits give low values 1.01 | locus YHR200W, strain rpn10, hits give low values 0.99 | locus YIL066C, strain RNR3, hits give low values 0.974 | locus YIL073C, strain SPO22, hits give low values 1.01 | locus YIL125W, strain kgd1, hits give low values 0.966 | locus YIR030C, strain dcg1, hits give low values 0.978 | locus YJL092W, strain hpr5, hits give low values 1.01 | locus YJL095W, strain BCK1 (second series), hits give low values 1.02 | locus YJL095W, strain BCK1, hits give low values 1.06 and 1.01 | locus YJL115W, strain asf1, hits give low values 0.999 | locus YJL129C, strain trk1, hits give low values 1.01 | locus YJL134W, strain LCB3, hits give low values 0.98 | locus YJL154C, strain vps35, hits give low values 1.01 | locus YJL164C, strain tpk1, hits give low values 0.997 | locus YJL166W, strain qcr8, hits give low values 1.03 | locus YJL168C, strain set2, hits give low values 0.993 | locus YJL187C, strain SWE1 (second series), hits give low values 1.01 | locus YJR043C, strain POL32, hits give low values 1.02 | locus YJR066W, strain TOR1, hits give low values 0.953 | locus YJR075W, strain HOC1, hits give low values 1.01

Source: PubChem BioAssay AID1159580 (chemical genetic matrix, 2015)
